Screening results from PubChem BioAssay.
Only a selection was taken, and hits are over-represented in it overall.
KDM5B inhibitor = KDM5B demethylase inhibition; AID 1347165; hit rate 2.6% among 220,000; Potency, µM (top dose mostly 57.7 µM), most hits filed as inhibitors; KDM5B demethylase, FDH-coupled NADH fluorescence (FDH is formaldehyde dehydrogenase); active means well fitted inhibition curve with a large enough effect; further: 0% is about no effect; nearly all actives have a fitted effect of over 70% in size
Target sequence (Q9UGL1 whole entry, looked up): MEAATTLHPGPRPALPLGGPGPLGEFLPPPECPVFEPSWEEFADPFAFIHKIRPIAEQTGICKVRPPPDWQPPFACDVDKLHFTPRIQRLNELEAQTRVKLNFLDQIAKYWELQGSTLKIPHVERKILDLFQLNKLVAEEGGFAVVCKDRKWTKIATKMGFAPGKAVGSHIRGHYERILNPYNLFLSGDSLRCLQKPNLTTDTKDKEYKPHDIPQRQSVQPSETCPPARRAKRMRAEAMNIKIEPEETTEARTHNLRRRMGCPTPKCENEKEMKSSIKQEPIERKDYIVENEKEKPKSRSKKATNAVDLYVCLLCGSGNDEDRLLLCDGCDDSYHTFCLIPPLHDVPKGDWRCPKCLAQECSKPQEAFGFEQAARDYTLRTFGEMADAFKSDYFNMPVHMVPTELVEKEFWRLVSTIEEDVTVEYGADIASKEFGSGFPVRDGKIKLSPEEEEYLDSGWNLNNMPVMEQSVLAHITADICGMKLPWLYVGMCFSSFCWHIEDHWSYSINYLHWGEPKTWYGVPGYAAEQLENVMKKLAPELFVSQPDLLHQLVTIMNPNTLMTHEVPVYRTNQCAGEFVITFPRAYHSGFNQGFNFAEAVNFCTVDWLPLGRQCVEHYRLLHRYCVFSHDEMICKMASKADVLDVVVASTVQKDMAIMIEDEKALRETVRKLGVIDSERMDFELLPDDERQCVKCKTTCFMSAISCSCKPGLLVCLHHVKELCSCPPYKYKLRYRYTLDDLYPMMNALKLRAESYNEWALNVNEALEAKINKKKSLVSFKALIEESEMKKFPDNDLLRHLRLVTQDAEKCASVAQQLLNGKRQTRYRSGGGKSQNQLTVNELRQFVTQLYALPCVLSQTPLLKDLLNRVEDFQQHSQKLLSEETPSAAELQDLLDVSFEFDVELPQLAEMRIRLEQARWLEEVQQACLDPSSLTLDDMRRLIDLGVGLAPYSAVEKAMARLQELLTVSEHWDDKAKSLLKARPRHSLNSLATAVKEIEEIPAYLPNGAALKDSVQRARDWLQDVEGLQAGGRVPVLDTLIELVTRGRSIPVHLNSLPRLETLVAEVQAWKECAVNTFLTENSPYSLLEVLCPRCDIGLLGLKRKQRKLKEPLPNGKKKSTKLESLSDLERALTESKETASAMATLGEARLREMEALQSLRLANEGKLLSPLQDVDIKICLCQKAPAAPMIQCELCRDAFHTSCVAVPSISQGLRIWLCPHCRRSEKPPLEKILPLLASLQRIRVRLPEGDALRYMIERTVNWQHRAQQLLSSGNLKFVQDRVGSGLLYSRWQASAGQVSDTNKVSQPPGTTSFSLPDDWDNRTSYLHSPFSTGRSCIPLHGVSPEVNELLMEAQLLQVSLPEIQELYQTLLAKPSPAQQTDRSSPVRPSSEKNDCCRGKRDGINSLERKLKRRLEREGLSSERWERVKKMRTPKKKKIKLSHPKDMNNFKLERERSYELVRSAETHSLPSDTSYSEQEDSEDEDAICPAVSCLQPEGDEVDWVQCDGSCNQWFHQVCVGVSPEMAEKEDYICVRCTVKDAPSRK
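qHTS format, multiple compound concentrations. Buffer 50 mM HEPES pH 7.5/0.01% Tween-20; 200 nM KDM5BΔAP final; 10 min compound preincubation; substrate-mix levels 12.5 µM peptide, 25 µM α-KG, 0.25 mM NAD⁺; 30 min RT; ΔRFU.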
* marks the source's active call; other numbers are inactive results; i = inactive; + = active, no number. Potency means the concentration at half of the fitted maximal effect.

SMILES	KDM5B inhibitor
C=C(C)Cn1c(N2CCN(Cc3ccccc3)CC2)nc2c1c(=O)[nH]c(=O)n2C	i
O=C(NC1CCCc2c1[nH]c1ccccc21)c1ccncc1 (centres undefined)	i
CCc1noc(-c2cn(C3CCN(C(=O)c4cccc(OC)c4)CC3)nn2)n1	i
COc1ccccc1C(C)NC(=O)CN1CCN(c2ccc([N+](=O)[O-])c3cnccc23)CC1 (centres undefined)	i
COc1ccc(C)cc1-n1cnc2cc(C(=O)NC3CCCC3)ccc21	i
COC(=O)CNC(=O)c1cc(-c2cccc(C(F)(F)F)c2)c2nncn2n1	79µM*
COCCN1C(=O)c2cccn2CC1CNS(=O)(=O)c1ccc(F)cc1 (centres undefined)	i
CCCC(C)NC(=O)CSc1nc2cc(Cl)ccc2s1 (centres undefined)	i
CCC(C)N[C@H]1CS(=O)(=O)C[C@@H]1S(=O)(=O)c1ccccc1 (some centres undefined)	i
Cn1cc(CNC(=O)C[C@@H]2C[C@H]3O[C@H](CNC(=O)NCc4ccccc4)[C@@H](O)[C@H]3O2)cn1	i
COc1ccc(C(=O)N2CCCn3nc(C)c(-c4ccccc4C(C)C)c32)cc1	i
Cc1[nH]c(-c2ccccc2)nc1C(=O)N1CCn2nc(CCC(=O)O)cc2C1	i
Cc1ccc(Cn2c(C3CCN(C(=O)c4cc(Cl)ccc4F)CC3)n[nH]c2=O)cc1	i
O=C(CCCCCCCC(=O)NNC(=O)c1cccc(Cl)c1)NNC(=O)c1cccc(Cl)c1	i
Cc1ccc(NC(=O)CCc2ccc(C#N)cc2)nc1	i
C[S+](=O)([O-])N1CCC(Cn2ccc3c(N4CCOCC4)nc(-c4ccc(F)cc4)cc32)CC1	i
COCCCNc1oc(-c2ccc([N+](=O)[O-])cc2)nc1C#N	i
O=C1c2cnc(-c3cccc(CO)c3)nc2OCCN1Cc1ccccc1	i
Cc1ccc(-c2nc(CNS(=O)(=O)c3ccc(Cl)cc3)c(C)o2)cc1	i
Fc1ccc(Nc2ncnc3onc(-c4ccc(Cl)cc4)c23)cc1	i
Cc1cc(C)n(-c2ccc(CSc3cccc[n+]3[O-])cc2)n1	i
CC(C)N(c1ccccc1)c1ccc(NC(=O)c2cccc(N(C)C)c2)cc1	i
CN(C)c1cccc(-c2cnc(Nc3cncnc3)c3c2CCO3)c1	i
O=C1Nc2ccc(/C=C/c3ccccc3)cc2C(=O)N2CC[C@H](NS(=O)(=O)c3cccs3)[C@@H]12	32µM*
COc1ccccc1-c1[nH]nc2ncc(CNc3ccccn3)nc12	i
SMILES	KDM5B inhibitor
CNC(=O)CCN(C)C(=O)Nc1cccc(C#N)c1	i
Cc1cnc(C(=O)N2CCCC(c3nc(C4CCOCC4)no3)C2)cn1 (centres undefined)	32µM*
Cc1cc(C)c(CNC(=O)c2nc(-c3ccccc3)cc3[nH]ccc23)c(=O)[nH]1	i
CC(NC(=O)c1cccc(N(C)C)c1)c1ccccc1 (centres undefined)	i
CCn1nc(C(=O)N2CCCC(c3nc4ccccc4s3)C2)c2ccccc2c1=O (centres undefined)	i
Cn1nc(C(=O)Nc2ccccc2Br)c2ccccc2c1=O	i
COc1cc(OC)cc(-c2nc(C3CC(=O)N(c4ccc(OC)c(OC)c4)C3)no2)c1 (centres undefined)	28µM*
CN(Cc1ccc(-c2ccccc2)cc1)C(=O)c1ccc(F)cc1	i
COc1cc(OC)cc(C(=O)NC2CCN(c3cc(-c4ccc(F)cc4)[nH]n3)CC2)c1	i
COCCN1Cc2ccc(NCc3ccccc3)nc2C(C)(C(=O)N(C)CCOC)C1 (centres undefined)	35µM*
Cc1nc(NCCN2CCCC(C(N)=O)C2)c2cccnc2n1 (centres undefined)	25µM*
CN1C(=O)c2cccn2CC1CNC(=O)c1ccoc1 (centres undefined)	i
COc1ccc(-c2cc(C(=O)O)cc(S(=O)(=O)N3CCN(C)CC3)c2)cc1	16µM*
Cc1ccc(F)cc1-n1nc(-c2c(C)nc3scc(CC(=O)NCC(C)C)n3c2=O)cc1C	28µM*
Cn1ncc(N2CCC(CNC(=O)CCN3CCCC3=O)C2)cc1=O (centres undefined)	i
O=C(NCc1ccc(F)cc1)c1cc(-c2ccncc2)nc2ccccc12	i
CCOc1ccc(CNC(=O)c2ccc3oc(=O)n(Cc4ccccc4)c3c2)cc1	i
Cc1noc(C)c1-c1cn(C)c(=O)n2cc(COc3ccc(Cl)cc3)nc12	i
N#Cc1ccccc1Sc1ccccc1C(=O)OCC(=O)Nc1ccc(N2CCOCC2)cc1	i
CCc1ccc(C(=O)N2CCCC2)cc1	i
CCOc1ccc(C(=O)NCCn2ccn3nc(-c4cc(C)ccc4C)cc3c2=O)cc1	i
CC(=O)c1cccc(NC(=O)c2ccc3c(c2)NC(=O)CS3)c1	i
Cc1cc(C)nc(CNC(=O)c2ccc3nc(-c4ccc(F)cc4)cn3c2)n1	28µM*
O=C(Nc1ccc(Cl)c(C(F)(F)F)c1)/C(=C/c1ccc(F)cc1)c1ccc(-c2ccccc2)cc1	i
COc1cccc(NC(=O)CCc2ncc(-c3ccccc3)o2)c1	i
SMILES	KDM5B inhibitor
CCOc1ccccc1C(=O)NC12CC3CC(CC(C3)C1)C2	i
COc1ccc(-c2cc3ccc(OCC(=O)OC(C)(C)C)cc3oc2=O)cc1	i
Cc1nc2cc(NC(=O)C(C)(C)Oc3ccc(Cl)cc3)ccc2o1	i
CN(C)C1CCN(c2nccc(C3(c4ccccc4Cl)CCNCC3)n2)C1 (centres undefined)	28µM*
CC(=O)N1CCC(N2CC[C@@H](CO)N(C)c3nc(C)ccc3C2)CC1	32µM*
Cc1cccc(OCC(=O)NC2CCN(C(=O)c3cc4c(=O)[nH]c(C)cn4n3)CC2)c1	i
COc1ccc(CN2Cc3[nH]cnc3C[C@H]2c2nc(-c3ccccc3)no2)cc1	i
O=C(NC1CCCCCC1)c1cc2n(n1)CC(c1ccc3c(c1)OCO3)OC2 (centres undefined)	i
Cn1cccc1/C=N/N1CCN(Cc2ccccc2)CC1	i
COc1ccc(C2(C(=O)NCc3cccnc3N3CCN(C)CC3)CC2)cc1	i
C[S+](=O)([O-])c1ccc(-c2cc(C(=O)N3CCOCC3)nn3cccc23)cc1	i
COc1ccc(NC(=O)N2CC[C@@H](CC(=O)O)[C@@H](CC3=NCCc4cc(OC)c(OC)cc43)C2)cc1	35µM*
N#Cc1nc(-c2ccco2)oc1N1CCN(CC(=O)N2CCCCC2)CC1	i
CNC(=O)c1cnc2c(c1)N(Cc1ccccc1)CCC2	32µM*
CCCc1ccc(C(=O)Cn2nnc(-c3ccccc3Br)n2)cc1	i
CCOc1ccc(CCNC(=O)C2CCCN(c3nc4ccc(OCC)cc4s3)C2)cc1 (centres undefined)	i
Cc1cccc(OCc2cc(=O)n3c(-c4ccccc4)csc3n2)c1C	i
O=C(Nc1ccc(NCc2ccccc2)c(Cl)c1)c1cc[n+]([O-])cc1	i
N#Cc1ccc(CN2C[C@@H]3OCC(=O)N(CC(N)=O)[C@@H]3C2)cc1	35µM*
Cc1nc(-c2ccc(F)cc2)n(Cc2ccccc2F)c(=O)c1CCO	i
Cc1cc2c(-c3ccccc3O)nc(-c3c(C)noc3C)cc2[nH]1	35µM*
COc1cccc(CCC(=O)NC2CCN(c3cc(-c4ccccc4)[nH]n3)CC2)c1	i
CC1Oc2ccc(NC(=O)Cc3ccc(F)cc3)cc2CN(Cc2ccc(Cl)cc2)C1=O (centres undefined)	i
Cc1ccc(CCNC(=O)c2cc3c(=O)[nH]c(C)cn3n2)cc1	i
CC(C)CCNC(=O)Nc1c(NC2CCCC2)c2ccccc2oc1=O	i
CCOC(=O)C(CC(C)C)NC(C)=O (centres undefined)	i
